Data as given in PubChem BioAssay AID1159580 (chemical genetic matrix, 2015).
Out of some 5,500 compounds screened, about 2,000 (36%) were called active. About 18% were inconclusive and are not listed. No stated cut-off is given here; in the data, active means normalized growth mostly below about 0.91 (no sharp cut-off); inconclusive means no clear call, values can overlap the other calls; inactive means mostly above about 0.92. This is one part of the list.

Test: chemical genetic growth profiling, strain panel (AID 1159580);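 further: tested at 20 µM; growth read once vehicle control cultures reached saturation at 30 °C; 1 = growth at the plate median or of vehicle wells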
Details: growth OD

Measured: normalized growth

COC1=C[C@@H]2[C@@H]3Cc4ccc(OC)c(O)c4[C@]2(CCN3C)CC1=O
inactive: S. cerevisiae deletion strains, locus YJR075W, strain HOC1, stronger effect = lower value 0.928 | S. cerevisiae deletion strains, locus YKL009W, strain mrt4, stronger effect = lower value 0.978 | S. cerevisiae deletion strains, locus YKL068W, stronger effect = lower value 0.977 | S. cerevisiae deletion strains, locus YKL085W, strain MDH1 (second series), stronger effect = lower value 0.979 | S. cerevisiae deletion strains, locus YKL085W, strain MDH1, stronger effect = lower value 0.979 | S. cerevisiae deletion strains, locus YKL160W, strain elf1, stronger effect = lower value 0.996 | S. cerevisiae deletion strains, locus YKL190W, strain CNB1, stronger effect = lower value 0.977 | S. cerevisiae deletion strains, locus YKR001C, strain vps1, stronger effect = lower value 0.992 | S. cerevisiae deletion strains, locus YKR026C, strain gcn3, stronger effect = lower value 1 | S. cerevisiae deletion strains, locus YKR091W, strain srl3, stronger effect = lower value 0.984 | S. cerevisiae deletion strains, locus YLL001W, strain dnm1, stronger effect = lower value 0.997 | S. cerevisiae deletion strains, locus YLL026W, stronger effect = lower value 0.982 | S. cerevisiae deletion strains, locus YLL041C, strain sdh2, stronger effect = lower value 1 | S. cerevisiae deletion strains, locus YLR027C, strain aat2, stronger effect = lower value 1 | S. cerevisiae deletion strains, locus YLR039C, strain RIC1, stronger effect = lower value 0.98 | S. cerevisiae deletion strains, locus YLR058C, strain SHM2, stronger effect = lower value 0.976 | S. cerevisiae deletion strains, locus YLR102C, strain apc9, stronger effect = lower value 0.971 | S. cerevisiae deletion strains, locus YLR113W, strain HOG1, stronger effect = lower value 1.01 | S. cerevisiae deletion strains, locus YLR221C, strain rsa3, stronger effect = lower value 0.993 | S. cerevisiae deletion strains, locus YLR258W, strain gsy2, stronger effect = lower value 0.987 | S. cerevisiae deletion strains, locus YLR262C, strain YPT6 (second series), stronger effect = lower value 0.999 | S. cerevisiae deletion strains, locus YLR262C, strain YPT6, stronger effect = lower value 0.926 | S. cerevisiae deletion strains, locus YLR268W, strain sec22, stronger effect = lower value 0.967 | S. cerevisiae deletion strains, locus YLR320W, strain mms22, stronger effect = lower value 1 | S. cerevisiae deletion strains, locus YLR330W, strain CHS5, stronger effect = lower value 0.999 | S. cerevisiae deletion strains, locus YLR342W, strain FKS1 (second series), stronger effect = lower value 1.03 | S. cerevisiae deletion strains, locus YLR342W, strain FKS1, stronger effect = lower value 1 | S. cerevisiae deletion strains, locus YLR357W, strain rsc2, stronger effect = lower value 0.943 | S. cerevisiae deletion strains, locus YLR370C, strain arc18, stronger effect = lower value 1 | S. cerevisiae deletion strains, locus YLR371W, strain rom2, stronger effect = lower value 0.952 | S. cerevisiae deletion strains, locus YLR384C, strain iki3, stronger effect = lower value 0.987 | S. cerevisiae deletion strains, locus YLR418C, strain cdc73, stronger effect = lower value 0.969 | S. cerevisiae deletion strains, locus YML016C, strain PPZ1, stronger effect = lower value 0.979 | S. cerevisiae deletion strains, locus YML032C, strain rad52, stronger effect = lower value 0.985 | S. cerevisiae deletion strains, locus YML120C, strain ndi1, stronger effect = lower value 1 | S. cerevisiae deletion strains, locus YML124C, strain tub3, stronger effect = lower value 0.986 | S. cerevisiae deletion strains, locus YMR058W, strain fet3, stronger effect = lower value 1.01 | S. cerevisiae deletion strains, locus YMR078C, strain ctf18, stronger effect = lower value 0.977 | S. cerevisiae deletion strains, locus YMR125W, strain sto1, stronger effect = lower value 0.975 | S. cerevisiae deletion strains, locus YMR129W, stronger effect = lower value 1 | S. cerevisiae deletion strains, locus YMR205C, strain PFK2, stronger effect = lower value 0.985 | S. cerevisiae deletion strains, locus YMR231W, strain pep5, stronger effect = lower value 0.995 | S. cerevisiae deletion strains, locus YMR263W, strain SAP30, stronger effect = lower value 0.962 | S. cerevisiae deletion strains, locus YMR307W, strain GAS1, stronger effect = lower value 1.03 | S. cerevisiae deletion strains, locus YNL067W, strain RPL9B, stronger effect = lower value 0.988 | S. cerevisiae deletion strains, locus YNL071W, strain lat1, stronger effect = lower value 0.996 | S. cerevisiae deletion strains, locus YNL128W, strain TEP1, stronger effect = lower value 0.961 | S. cerevisiae deletion strains, locus YNL153C, strain GIM3, stronger effect = lower value 0.96 | S. cerevisiae deletion strains, locus YNL183C, strain NPR1, stronger effect = lower value 0.959 | S. cerevisiae deletion strains, locus YNL209W, strain ssb2, stronger effect = lower value 1.01 | S. cerevisiae deletion strains, locus YNL233W, strain BNI4, stronger effect = lower value 0.979 | S. cerevisiae deletion strains, locus YNL248C, strain rpa49, stronger effect = lower value 0.978 | S. cerevisiae deletion strains, locus YNL250W, strain rad50, stronger effect = lower value 0.981 | S. cerevisiae deletion strains, locus YNL271C, strain bni1, stronger effect = lower value 0.988 | S. cerevisiae deletion strains, locus YNL298W, strain CLA4, stronger effect = lower value 0.96 | S. cerevisiae deletion strains, locus YNL307C, strain MCK1, stronger effect = lower value 0.989 | S. cerevisiae deletion strains, locus YNL322C, strain KRE1 (second series), stronger effect = lower value 0.975 | S. cerevisiae deletion strains, locus YNL322C, strain KRE1, stronger effect = lower value 0.98 | S. cerevisiae deletion strains, locus YNR049C, strain mso1, stronger effect = lower value 1.01 | S. cerevisiae deletion strains, locus YNR052C, strain pop2, stronger effect = lower value 0.982 | S. cerevisiae deletion strains, locus YOL006C, strain TOP1, stronger effect = lower value 0.942 | S. cerevisiae deletion strains, locus YOL012C, strain htz1 2.19 | S. cerevisiae deletion strains, locus YOL147C, strain pex11, stronger effect = lower value 0.992 | S. cerevisiae deletion strains, locus YOR001W, strain rrp6, stronger effect = lower value 1.01 | S. cerevisiae deletion strains, locus YOR061W, strain CKA2, stronger effect = lower value 0.962 | S. cerevisiae deletion strains, locus YOR069W, strain VPS5, stronger effect = lower value 0.987 | S. cerevisiae deletion strains, locus YOR070C, strain gyp1, stronger effect = lower value 0.986 | S. cerevisiae deletion strains, locus YOR080W, strain dia2, stronger effect = lower value 0.999 | S. cerevisiae deletion strains, locus YOR083W, strain WHI5, stronger effect = lower value 0.974 | S. cerevisiae deletion strains, locus YOR106W, strain vam3, stronger effect = lower value 0.997 | S. cerevisiae deletion strains, locus YOR136W, strain idh2, stronger effect = lower value 0.988 | S. cerevisiae deletion strains, locus YOR144C, strain elg1, stronger effect = lower value 0.986 | S. cerevisiae deletion strains, locus YOR184W, strain ser1, stronger effect = lower value 0.99 | S. cerevisiae deletion strains, locus YOR231W, strain MKK1, stronger effect = lower value 0.998 | S. cerevisiae deletion strains, locus YOR265W, strain rbl2, stronger effect = lower value 1.01 | S. cerevisiae deletion strains, locus YOR270C, strain vph1, stronger effect = lower value 0.996 | S. cerevisiae deletion strains, locus YOR290C, strain snf2, stronger effect = lower value 0.987 | S. cerevisiae deletion strains, locus YOR316C, strain cot1, stronger effect = lower value 0.965 | S. cerevisiae deletion strains, locus YPL051W, strain arl3, stronger effect = lower value 0.985 | S. cerevisiae deletion strains, locus YPL055C, strain LGE1, stronger effect = lower value 0.9 | S. cerevisiae deletion strains, locus YPL078C, strain atp4, stronger effect = lower value 0.983 | S. cerevisiae deletion strains, locus YPL106C, strain sse1, stronger effect = lower value 0.961 | S. cerevisiae deletion strains, locus YPL240C, strain hsp82, stronger effect = lower value 0.985 | S. cerevisiae deletion strains, locus YPL241C, strain CIN2, stronger effect = lower value 0.985 | S. cerevisiae deletion strains, locus YPL256C, strain CLN2, stronger effect = lower value 1.02 | S. cerevisiae deletion strains, locus YPR119W, strain clb2, stronger effect = lower value 0.984 | S. cerevisiae deletion strains, locus YPR141C, strain kar3, stronger effect = lower value 0.945 | S. cerevisiae deletion strains, locus YPR163C, strain tif3, stronger effect = lower value 0.983 | S. cerevisiae deletion strains, locus YPR167C, strain met16, stronger effect = lower value 0.979 | S. cerevisiae deletion strains, strain wtn01, stronger effect = lower value 0.992 | S. cerevisiae strains, strain wild type, stronger effect = lower value 0.992
